Source: PubChem BioAssay AID686978 (National Center for Advancing Translational Sciences (NCATS), 2013)
Out of some 420,000 compounds screened, about 64,000 (15%) were called active. Another 27% or so got no clear call; they are omitted. Only a sample is shown. A number with no mark means an inactive call. Calls follow the shape of the dose curve; as a rule, active = well fitted inhibition curve with a large enough effect; inconclusive = small, poorly fitted or top-dose-only effect; inactive = flat fitted curve, though single readings scatter.

Experiment: qHTS for Inhibitors of human tyrosyl-DNA phosphodiesterase 1 (TDP1): qHTS in cells in absence of CPT; also: nearly all actives have a fitted effect of over 55% in size
Details: DT40 Tdp1-/- hTDP1 cells, no CPT, ATP luminescence, 48 h; activity change, negative = growth inhibition: at 46.2 µM (top of the series)
Summary of the method: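 A cellular qHTS used chicken DT40 cells lacking endogenous Tdp1 but carrying stably transfected human TDP1. Compounds were applied without camptothecin, and cell growth kinetics were judged by ATP-dependent luminescence after ≥48 hr.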
% is scaled to controls: 0 for no effect and ±100 for the full control effect; potency is read from the fitted curve at half-maximal effect.

Row | SMILES | activity change, negative = growth inhibition [%] | Potency
1 | C=CCNC(=O)c1ccc2c3n(nc2c1)-c1ccc(C)cc1CO3 | – | 18.4 µM (active)
2 | COc1ccc(-c2nc3ccccc3n2CCC(C)C)cc1OC | – | 25.9 µM (active)
3 | Cc1ccc2nc3c(cc(C(=O)NCCc4ccccc4)c(=N)n3CC3CCCO3)c(=O)n2c1 (stereo unspecified) | – | 20.6 µM (active)
4 | CCCNC(=S)N1CCC(NC(=O)c2ccc(OC)cc2)CC1 | -23 | –
5 | COc1ccccc1CNC(=O)COn1nnc2ccc(S(=O)(=O)N3CCOCC3)cc21 | -30 | –
6 | COc1cccc(/C=N/Nc2cc(C)nc(-c3ccccc3O)n2)c1O | – | 8.2 µM (active)
7 | CCOC(=O)c1ccc[n+](CC(=O)Nc2ccccc2OC(F)F)c1 | 1.71 | –
8 | CCOc1ccc(N2CC(c3nc4ccccc4n3CCOc3ccc(OC)cc3)CC2=O)cc1 (stereo unspecified) | – | 23.1 µM (active)
9 | O=C(c1nnc(-c2ccc(Cl)cc2)o1)C1CCCC1 | -0.7 | –
10 | CC(C)Sc1nnc([C@H](Cc2ccccc2)NC(=O)OC(C)(C)C)o1 | -15.6 | –
11 | O=C(C[C@H]1CC[C@@H](NC(=O)c2ccncc2)[C@@H](CO)O1)NCC1CC1 | -1.98 | –
12 | COc1ccccc1Nc1nnc(SC(C)C(=O)NC2CC2)s1 (stereo unspecified) | 7.34 | –
13 | O=C(CC1(O)C(=O)N(CN2CCOCC2)c2ccccc21)c1ccccc1 (stereo unspecified) | -27.9 | –
14 | CCOC(=O)c1sc(-c2cccc([N+](=O)[O-])c2)cc1N | -5.43 | –
15 | O=S(=O)(NCC(c1ccco1)N1CCOCC1)c1cc(F)ccc1F (stereo unspecified) | -9.31 | –
16 | O=C(CCN1CCCCC1)Nc1ccc(F)c(F)c1 | -19.5 | –
17 | CN(CCC(=O)Nc1cc(S(=O)(=O)N(C)C)ccc1Cl)CC(=O)Nc1ccc(F)cc1 | -29.5 | –
18 | O=C(NCCOc1ccccc1)c1ccccc1 | -0.273 | –
19 | CCN1C(=O)[C@@H]2[C@@H](c3ccc(-c4cccc(Cl)c4)cc3)N3CCC[C@@]3(C(=O)OC)[C@@H]2C1=O | – | 16.4 µM (active)
20 | CCC1([N+](=O)[O-])COC(c2ccc(C)cc2)OC1 (stereo unspecified) | -3.79 | –
21 | CN(C)c1ccc(/C=N/NC(=O)C(O)c2ccc(Br)cc2)cc1 (stereo unspecified) | -22.4 | –
22 | CC(C)Sc1ncnc2c1cnn2-c1ccccc1 | -28.2 | –
23 | CCN(CC)CCOCCOc1ccc(Cl)c2ccccc12 | – | 16.4 µM (active)
24 | COc1ccc(S(=O)(=O)Nc2ccc3oc(C)c(C(C)=O)c3c2)cc1 | – | 5.17 µM (active)

Row | SMILES | activity change, negative = growth inhibition [%] | Potency
25 | CC(Sc1nc2c([nH]c3ccccc32)c(=O)n1C)c1ccccc1 (stereo unspecified) | – | 18.4 µM (active)
26 | O=C(CCNC(=O)c1ccccc1Cl)NCc1ccco1 | 11.9 | –
27 | Cn1nnnc1SCC(=O)Nc1nc2ccccc2s1 | -4.07 | –
28 | Cc1ccc(CNC(=O)CC(NC(=O)c2ccccc2)c2ccccc2)cc1 (stereo unspecified) | 11.7 | –
29 | Cc1ccccc1C1=N/C(=C/c2cccnc2)C(=O)O1 | -15.2 | –
30 | Cn1c(=O)c2c(SCC(=O)N3CCc4ccccc43)nc(-c3ccc(Cl)cc3)nc2n(C)c1=O | 0.535 | –
31 | CN(c1ccc(OCC(=O)O)cc1)S(=O)(=O)c1ccc2ccccc2c1 | -8.74 | –
32 | CCCCCCC1(C)NC(c2ccc3c(c2)OCO3)=CC(c2ccccc2O)N1 (stereo unspecified) | – | 15.8 µM (active)
33 | COc1ccc(Cl)cc1NC(=O)COC(=O)C(CC(C)C)N1C(=O)C2CC=CCC2C1=O (stereo unspecified) | – | 18.4 µM (active)
34 | Cc1nnc(SCC(=O)NCCOc2ccc(Cl)cc2)n1-c1ccccc1 | -22.3 | –
35 | CC1CCCCN1C(=O)Cn1c(=O)oc2cc(S(=O)(=O)N3CCCCC3)ccc21 (stereo unspecified) | -16.6 | –
36 | CSc1ccccc1NC(=O)c1ccc2c(c1)CCN2S(C)(=O)=O | -18.4 | –
37 | COc1ccc2ccccc2c1CNCc1ccccn1 | -28.3 | –
38 | CN(C)S(=O)(=O)c1cc(C(=O)Nc2ccn(C)n2)c(Cl)cc1Cl | -0.996 | –
39 | COc1ccc2c(c1)c(=O)c(S(=O)(=O)c1ccc(F)cc1)cn2CC(=O)Nc1ccc(C)cc1C | 24.6 | –
40 | COc1cc(C2NC(=O)NC(c3ccccc3)=C2C(C)=O)c(Br)cc1OCC(N)=O (stereo unspecified) | -4.31 | –
41 | Cc1cn([C@H]2C[C@H](O)[C@@H](CNC(=O)[C@H](N)Cc3cccnc3)O2)c(=O)[nH]c1=O | 2.17 | –
42 | CCNC(=O)C1(C)CCCN(C(=O)c2c(C)noc2C)C1 (stereo unspecified) | -13.2 | –
43 | CCCCN1CC(CO)Oc2cccc(F)c2S1(=O)=O (stereo unspecified) | -19.8 | –
44 | CN(C)C(CNC(=O)c1cccc(C#N)c1)c1ccco1 (stereo unspecified) | -2.74 | –
45 | Cc1cc(C)c2nc(N3CCC(C(=O)NCCN4CCOCC4)CC3)sc2c1 | -6 | –
46 | COc1cccc(NC(=S)NCc2ccco2)c1 | -17.3 | –
47 | CCC(C)C(CO)NC(=O)/C=C/[C@H]1O[C@@H](n2cnc3c(NC(=O)c4ccccc4)ncnc32)[C@H](O)[C@@H]1O (stereo partly specified) | 9.97 | –
48 | CCCS(=O)(=O)C(=C1Nc2ccccc2N1)S(=O)(=O)CCC | -3.88 | –

Row | SMILES | activity change, negative = growth inhibition [%] | Potency
49 | O=C1NCC(c2ccccc2)(c2ccccc2)C(=O)N1 | -4.04 | –
50 | O=C(O)CSCNC(=O)CC12CC3CC(CC(C3)C1)C2 | -7.57 | –
51 | CC1CCN(C(=S)c2cccc(O)c2)CC1 | -4.71 | –
52 | Cn1ncc(Br)c1C(=O)NC1CCCC1 | – | inactive
53 | CC(=O)Nc1ccc(NC(=O)CSCc2cnn(-c3ccccc3)c2-n2cccc2)cc1 | -14.5 | –
54 | COc1ccc(C2C(=O)N(C3CCCCCC3)CC(=O)N2CCc2ccc(Cl)cc2)cc1OC (stereo unspecified) | – | 23.1 µM (active)
55 | CCN(C(=O)COC(=O)c1c(NC(C)=O)sc(C)c1C)C1CCS(=O)(=O)C1 (stereo unspecified) | -12.8 | –
56 | COC(=O)/C(NC(C)=O)=C(\C)c1ccc(Cl)cc1 | -13.3 | –
57 | COc1ccc(C(CC(=O)Nc2ccc(C)cc2)NC(=O)C(F)(F)F)cc1 (stereo unspecified) | -1.65 | –
58 | CCCS(=O)(=O)N1CCC(C(=O)NCCCN(C)Cc2ccccc2)CC1 | -0.239 | –
59 | Cn1c(Nc2ccccc2)cc(=O)n(C)c1=O | 1.8 | –
60 | COc1ccc(S(=O)(=O)N2CCN(C(=O)N(C)C)C2C)cc1 (stereo unspecified) | -7.79 | –
61 | Cc1c(NC(=S)NC(=O)CCc2ccccc2)c(=O)n(-c2ccccc2)n1C | -15.1 | –
62 | COc1ccc(NC(=S)NCCNC(C)=O)cc1 | -9.69 | –
63 | CNC(=S)N1CCC(NC(=O)C(Cc2ccc(F)cc2)NC(C)=O)CC1 (stereo unspecified) | -8.04 | –
64 | COc1cc(/C=N/NC(=O)CCc2n[nH]c(=O)[nH]c2=O)ccc1O | -23.5 | –
65 | Cc1ccnc(NC(=O)CCCOc2ccccc2)c1 | -0.626 | –
66 | O=C(/C=C/Sc1ncn[nH]1)c1ccc(Cl)cc1 | – | 2.59 µM (active)
67 | COc1ccc(Cl)cc1NC(=O)c1oc(C)nc1C | -4.86 | –
68 | COc1ccccc1NS(=O)(=O)c1ccc(C)c(C(=O)NNC(=O)c2csc(N3CCOCC3)n2)c1 | 0.22 | –
69 | COc1cccc(-n2c(SCC(=O)NC3CCS(=O)(=O)C3)nc3ccccc3c2=O)c1 (stereo unspecified) | -17.4 | –
70 | COc1ccccc1CN1CCC(CNC(=O)c2cnn(-c3cccc(Cl)c3)c2C2CCN(C(=O)OC(C)(C)C)CC2)CC1 | – | 5.8 µM (active)
71 | COc1cccc(N2CC(NS(=O)(=O)c3cccs3)CC2=O)c1 (stereo unspecified) | – | inactive
